Molecules are shown by their SMILES.

One experiment is described as follows: qHTS profiling of the MIPE4 collection as inhibitors of Plasmodium falciparum (HB3) proliferation (AID 743347).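 Further: plate controls were DMSO vehicle wells for no effect and artemisinin wells for full effect.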 The note with it: P. falciparum HB3 in erythrocytes, SYBR Green DNA, 72 h; at 9.64 µM (top of the series). An excerpt:
Plasmodium falciparum is a virulent malarial parasite that kills 1-2 million people worldwide each year. Transmitted by mosquitoes, the sporozoite form of the parasite enters the blood stream to infect hepatocytes, where they become merozoites that infect red blood cells (erythrocytes). Within erythrocytes, merozoites begin a […] cycle of growth and division, after which the parasite is released to infect new red blood cells. Gametocytes, which form within erythrocytes as well, circulate in the bloodstream and are ingested by the mosquito, thereby completing the life cycle. To profile malarial isolates for differential chemical responses and to identify inhibitors of malarial growth, an assay that measures P. falciparum growth and replication within erythrocytes was employed. This assay uses a DNA binding fluorescent dye (SYBR Green) to detect parasite DNA following cell lysis. Because mature erythrocytes lack DNA, only Plasmodium-derived DNA is detected.
The SYBR Green viability assay was adapted from a method described previously (Plouffe et al., 2008). For screening 3 ul culture medium was dispensed into 1536 well black clear bottom plates (Aurora Biotechnologies) using a Multidrop Combi (Thermo Fisher Scientific Inc.), 23 nL compounds in DMSO were added by a pin tool (Kalypsys), and 5 ul of erythrocytes infected with P. falciparum (0.3% parasitemia, 2.5% hematocrit final concentration) were added. The plates were incubated at 37 C in a humidified incubator in 5% CO2 for 72 h, and 2 ul lysis buffer (20 mM Tris HCl, 10 mM EDTA, 0.16% saponin, 1.6% triton X, 10X SYBR Green I supplied as 10,000X […] by Invitrogen) was added to each well. The plates were mixed for 25 sec with gentle shaking and incubated overnight at room temperature in the dark. The following morning, fluorescence intensity at 485(14) nm excitation and 535(25) nm emission wavelengths was measured on an EnVision (Perkin Elmer) plate reader. Plate reads were normalized relative to the control inhibitor (0.29 uM artemisinin) and vehicle (DMSO) wells present on each plate and then corrected by an algorithm using vehicle-only control plates at the beginning and end of the compound plate stack.
On the technique in general: qHTS replaces the single test concentration by a dilution series.
Take `C[C@H]1C[C@@H]2[C@@H]([C@@H](O)C[C@@]3(C)[C@H]2CC[C@]3(O)C(=O)CO)[C@@]2(C)C=CC(=O)C=C12`: the growth, % of control is 93.3%.

Staying with this experiment, now noted: P. falciparum HB3 in erythrocytes, SYBR Green DNA, 72 h; at 28.5 µM (top of the series).
In the case of `C[C@H]1C[C@@H]2[C@@H]([C@@H](O)C[C@@]3(C)[C@H]2CC[C@]3(O)C(=O)CO)[C@@]2(C)C=CC(=O)C=C12`, the growth, % of control was 57.2%.

The experiment is the same for the next values; noted with them: P. falciparum HB3 in erythrocytes, SYBR Green DNA, 72 h; at 28.5 µM (top of the series) unless noted.
In the case of `Cc1cn2cc(C(=O)N(C)CCO)cc(N[C@@H]3CCOc4cccc(C)c43)c2n1`, the growth, % of control was determined as 47.6%.

The compound `Clc1ccc2ncc(-c3cccc(NC4CNC4)n3)n2c1` showed a growth, % of control of 3.87%.

Compound `CN(C)CCCN=c1c2ccccc2n(C)c2[nH]c(=O)n(C)c(=O)c12` showed a growth, % of control of 3%.

Compound `CC(C)c1cc(-c2n[nH]c(=O)n2-c2ccc3c(ccn3C)c2)c(O)cc1O` yielded a growth, % of control of 1.94%.

As to `C=CC(=O)Nc1cccc(Oc2nc(Nc3ccc(N4CCN(C)CC4)cc3)ncc2Cl)c1`, the growth, % of control turned out to be 5.58%.

The compound `COC(=O)c1ccc2c(C(=Nc3ccc(N(C)C(=O)CN4CCN(C)CC4)cc3)c3ccccc3)c(O)[nH]c2c1` came in with a growth, % of control of 5.35%.

As for `c1nc2nc(Nc3ccc(N4CCOCC4)cc3)nc(NC3CCCCC3)c2[nH]1`, the growth, % of control was 4.57%.

`O=C(NC1CCNCC1)c1[nH]ncc1NC(=O)c1c(Cl)cccc1Cl`: the growth, % of control came out at 8.44%.

For the compound `O=C(O)c1ccc2cc(-c3ccc(O)c(C45CC6CC(CC(C6)C4)C5)c3)ccc2c1`, the growth, % of control is 11.7%.

`CNC(=O)c1ccc(-c2cnc3ncc(Cc4ccc5ncccc5c4)n3n2)cc1F` yielded a growth, % of control of 10.4%.

`CC(C)=CCCC(C)=CCCC(C)=CCSc1ccccc1C(=O)O` came in with a growth, % of control of 15.5%.

As for `COc1ccc2c(c1)CC[C@@H](CN(C)CC(=O)O)[C@H]2c1ccccc1`, the growth, % of control is 24.2%.

In turn, `OCCCNc1cc(-c2ccnc(Nc3cccc(Cl)c3)n2)ccn1` returned a growth, % of control of 6.21%.

`Cc1cc(Nc2cc(N3CCN(C)CC3)nc(Sc3ccc(NC(=O)C4CC4)cc3)n2)n[nH]1` returned a growth, % of control of 2.93%.

`COc1cccc2c(NCc3ccccc3)nc(-n3c(N)nc4ccccc43)nc12` had a growth, % of control of 3.05%.

The compound `Cc1cnc(Nc2ccc(F)cc2Cl)nc1-c1c[nH]c(C(=O)N[C@H](CO)c2cccc(Cl)c2)c1` came in with a growth, % of control of 11.5%.

Take `C=CC(=O)Nc1cccc(Oc2nc(Nc3ccc(N4CCN(C)CC4)cc3OC)ncc2Cl)c1`: the growth, % of control was determined as 4.13%.

Compound `CN(C)CC=CC(=O)Nc1cc2c(Nc3ccc(F)c(Cl)c3)ncnc2cc1O[C@H]1CCOC1` yielded a growth, % of control of 8.85%.

As for `COc1cc2c(Oc3ccc4[nH]c(C)cc4c3F)ncnc2cc1OCCCN1CCCC1`, the growth, % of control stood at 6.98%.

Consider `COc1cc2c(Nc3ccc(NC(=O)c4ccccc4)cc3)ncnc2cc1OCCCN1CCOCC1`, for which the growth, % of control turned out to be 8.34%.

Consider `COc1ccc(C=Cc2cc(OC)c(OC)c(OC)c2)cc1O`, for which the growth, % of control worked out at 22.3%.

Compound `Cc1cc(Nc2cc(N3CCN(C)CC3)nc(C=Cc3ccccc3)n2)n[nH]1` registered a growth, % of control of 2.5% [at 57.5 µM].

In turn, `Cc1ccc(C(N)=O)cc1Nc1nccc(-c2cn(C(C)C)c3cnccc23)n1` yielded a growth, % of control of 3.05%.

In the case of `CN[C@H]1CCc2cc(OC)c(OC)c(OC)c2-c2ccc(OC)c(=O)cc21`, the growth, % of control was found to be 90.6%.

`C#Cc1cccc(Nc2ncnc3cc(OC)c(OCCCCCCC(=O)NO)cc23)c1` yielded a growth, % of control of 3.1%.

`O=C(CCCCCCC(=O)Nc1ccc([C@H]2O[C@@H](CSc3nc(-c4ccccc4)c(-c4ccccc4)o3)C[C@@H](c3ccc(CO)cc3)O2)cc1)NO` gave a growth, % of control of 6.35%.

With `CC(C)(C)c1cc(NC(=O)Nc2ccc(-c3cn4c(n3)sc3cc(OCCN5CCOCC5)ccc34)cc2)no1`, the growth, % of control worked out at 2.53%.

As for `C[C@@]12O[C@@H](C[C@]1(O)CO)n1c3ccccc3c3c4c(c5c6ccccc6n2c5c31)CNC4=O`, the growth, % of control was found to be 9.72%.

`c1ccc2c(CCNc3ccc(Nc4ccncc4)cc3)c[nH]c2c1` yielded a growth, % of control of 5.7%.

In turn, `Cn1c(=O)n(-c2ccc(C(C)(C)C#N)cc2)c2c3cc(-c4cnc5ccccc5c4)ccc3ncc21` registered a growth, % of control of 2.31%.

Regarding `COc1ccc2c(OCc3nnc4ccc(-c5ccccc5)nn34)ccnc2c1`, the growth, % of control is 59.2%.

With `Cc1ccc2nc(NC(=O)CSc3nc4c(c(=O)n3-c3ccccc3)SCC4)sc2c1`, the growth, % of control stood at 42.3%.

The compound `Nc1ccccc1NC(=O)c1ccc(CNC(=O)OCc2cccnc2)cc1` gave a growth, % of control of 7.7%.

`CC=CC1=C(C(=O)O)N2C(=O)[C@H](NC(=O)[C@H](N)c3ccc(O)cc3)[C@@H]2SC1`: the growth, % of control was determined as 88%.

For the compound `CNC(=O)c1c(F)cccc1Nc1nc(Nc2cc3c(cc2OC)CCN3C(=O)CN(C)C)nc2[nH]ccc12`, the growth, % of control came out at 2.27%.

`Cc1c(Cn2c(C)nc3c(C(=O)O)cc(N4CCOCC4)cc32)cccc1C(F)(F)F` gave a growth, % of control of 124%.

In the case of `COc1cccc(-c2ccc(NC(=O)C3=C(C(=O)O)CCC3)c(F)c2)c1`, the growth, % of control amounted to 78.8%.

In the case of `O=C(Cc1ccc(-c2ccc(OCCN3CCOCC3)cc2)cn1)NCc1ccccc1`, the growth, % of control was determined as 11.9%.

The record behind these values is PubChem BioAssay (NCATS).
